Measurements: the supplement of paper PMC6897291
Structures can show the parent of a compound that is named as a salt.

Tested on: U-2932
Assay: growth inhibition by drug plus 177Lu-lilotomab satetraxetan (1 - RLU/untreated control) (fraction); higher = stronger inhibition
Conditions: 1000 nM; time (day): 3; 177Lu-lilotomab satetraxetan 1 ug/ml
How it was run: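 Plates pre-printed with the Selleck Cambridge Cancer Compound library at 10/100 nM (RIVA) or 10/1,000 nM (U-2932) received 3,000 cells/well. These cells had been washed after 18 h untreated or with a radiolabelled anti-CD37 antibody conjugate (~600 MBq/mg; 0.5 µg/ml RIVA, 1 µg/ml U-2932). Growth inhibition was obtained from RealTime-Glo luminescence in relation to untreated no-drug wells. Each daily read from day 3, taken after 1 h at 37°C, was converted as 1 − RLU/mean of 48 such wells per plate.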

SMILES | growth inhibition by drug plus 177Lu-lilotomab satetraxetan
Nc1cc(C(F)(F)F)c(-c2cc(N3CCOCC3)nc(N3CCOCC3)n2)cn1 | 0.508
CC(C)(C)c1ccc(S(=O)(=O)/C=C/C#N)cc1 | 0.517
C[C@]1(c2nc3c(C(N)=O)cccc3[nH]2)CCCN1 [ABT-888 (Veliparib)] | -0.0568
Cc1ccc(NC(=O)c2ccc(CN3CC[C@H](N(C)C)C3)c(C(F)(F)F)c2)cc1Nc1nccc(-c2cncnc2)n1 [Bafetinib (INNO-406)] | 0.00697
C[C@]12CC[C@@H]3c4ccc(O)cc4CC[C@H]3[C@@H]1CCC2=O [Estrone] | 0.0277
O=C(c1ccc(OCCN2CCCCC2)cc1)c1c(-c2ccc(O)cc2)sc2cc(O)ccc12 [Evista (Raloxifene Hydrochloride)] | -0.103
CCN(CC)CCNC(=O)c1c(C)[nH]c(/C=C2\C(=O)Nc3ccc(F)cc32)c1C [Sunitinib Malate (Sutent)] | -0.0792
CCOc1ccc(Nc2nc(-c3c(C)nc4ccccn34)cs2)cc1 | 0.968
C=CC(=O)N1CCC[C@@H](n2nc(-c3ccc(Oc4ccccc4)cc3)c3c(N)ncnc32)C1 | 0.639
CS(=O)(=O)c1cccc(CNc2nc(Nc3ccc4c(c3)CCC(=O)N4)ncc2C(F)(F)F)c1 | 0.0169
CC(NC(=O)c1ccccc1/N=C/c1c(O)ccc2ccccc12)c1ccccc1 (stereo unspecified) [Sirtinol] | -0.00947
CN(Cc1cnc2nc(N)nc(N)c2n1)c1ccc(C(=O)N[C@@H](CCC(=O)O)C(=O)O)cc1 [Abitrexate (Methotrexate)] | 0.851
OCCn1cc(-c2cnc3nnn(Cc4ccc5ncccc5c4)c3n2)cn1 | 0.0296
COc1cc(Nc2ncc(F)c(Nc3ccc4c(n3)NC(=O)C(C)(C)O4)n2)cc(OC)c1OC [R406(free base)] | 0.069
COc1cccc2c1C(=O)c1c(O)c3c(c(O)c1C2=O)C[C@@](O)(C(=O)CO)C[C@@H]3O[C@H]1C[C@H](N)[C@H](O)[C@H](C)O1 [Doxorubicin (Adriamycin)] | 0.979
CN(NC(=O)CC(=O)NN(C)C(=S)c1ccccc1)C(=S)c1ccccc1 [Elesclomol] | 0.983
CN(C)CCOc1ccc(/C(=C(/CCCl)c2ccccc2)c2ccccc2)cc1 [Toremifene Citrate (Fareston, Acapodene)] | 0.0949
CN1CCN(CCOc2cc(OC3CCOCC3)c3c(Nc4c(Cl)ccc5c4OCO5)ncnc3c2)CC1 [Saracatinib (AZD0530)] | -0.174
CC(C)C[C@H](NC(=O)[C@H](Cc1ccccc1)NC(=O)c1cnccn1)B(O)O [Bortezomib (Velcade)] | 0.986
Cn1cncc1[C@@](N)(c1ccc(Cl)cc1)c1ccc2c(c1)c(-c1cccc(Cl)c1)cc(=O)n2C [Tipifarnib (Zarnestra)] | 0.777
COC(=O)c1ccc2c(C(=Nc3ccc(N(C)C(=O)CN4CCN(C)CC4)cc3)c3ccccc3)c(O)[nH]c2c1 [BIBF1120 (Vargatef)] | -0.172
CC[C@@H]1/C=C(\C)C[C@H](C)C[C@H](OC)[C@H]2O[C@@](O)(C(=O)C(=O)N3CCCC[C@H]3C(=O)O[C@H](/C(C)=C/[C@@H]3CC[C@H](Cl)[C@H](OC)C3)[C@H](C)[C@@H](O)CC1=O)[C@H](C)C[C@@H]2OC [Pimecrolimus] | 0.12
CN(C)CCOc1ccc(-c2nc(-c3ccncc3)c(-c3ccc4c(c3)CC/C4=N\O)[nH]2)cc1 | 0.124
COc1ccc(CCN2CCN(CCCc3ccccc3)CC2)cc1OC | 0.0208
CNC(=O)c1cc(Oc2ccc(NC(=O)Nc3cc(C(C)(C)C)nn3-c3ccc4ncccc4c3)c(F)c2)ccn1 [DCC-2036 (Rebastinib)] | 0.0878
CCC(C)(C)C(=O)O[C@H]1C[C@@H](C)C=C2C=C[C@H](C)[C@H](CC[C@@H]3C[C@@H](O)CC(=O)O3)[C@H]21 [Simvastatin (Zocor)] | -0.0261
CCc1ccc(CCOc2ccc(CC3SC(=O)NC3=O)cc2)nc1 (stereo unspecified) [Pioglitazone (Actos)] | -0.102
O=C(O)C(Cc1c[nH]c2ccccc12)N1C(=O)c2ccccc2C1=O (stereo unspecified) | -0.157

Same assay, conditions: 1000 nM; time (day): 4; 177Lu-lilotomab satetraxetan 1 ug/ml

SMILES | growth inhibition by drug plus 177Lu-lilotomab satetraxetan
Nc1nc2[nH]cc(CCc3ccc(C(=O)N[C@@H](CCC(=O)O)C(=O)O)cc3)c2c(=O)[nH]1 [Pemetrexed] | 0.951
COc1cc2nccc(Oc3ccc(NC(=O)Nc4cc(C)on4)c(Cl)c3)c2cc1OC [Tivozanib (AV-951)] | 0.217
CCC(=O)N1CCN(c2ccc(-n3c(=O)ccc4cnc5ccc(-c6cnc7ccccc7c6)cc5c43)cc2C(F)(F)F)CC1 [Torin 1] | 0.878
COc1cccc2c1C(=O)c1c(O)c3c(c(O)c1C2=O)C[C@@](O)(C(=O)CO)C[C@@H]3O[C@H]1C[C@H](N)[C@@H](O)[C@H](C)O1 [Epirubicin Hydrochloride] | 0.977
Clc1ccc(Nc2nnc(Cc3ccncc3)c3ccccc23)cc1 [Vatalanib dihydrochloride (PTK787)] | 0.0231
COc1cc2nccc(Oc3ccc(NC(=O)C4(C(=O)Nc5ccc(F)cc5)CC4)cc3)c2cc1OC [XL-184 free base (Cabozantinib)] | 0.177
C[C@@H](O[C@H]1OCCN(Cc2n[nH]c(=O)[nH]2)[C@H]1c1ccc(F)cc1)c1cc(C(F)(F)F)cc(C(F)(F)F)c1 [Aprepitant (MK-0869)] | 0.0386
COc1cc2c(cc1O)CC[C@@H]1[C@@H]2CC[C@]2(C)[C@@H](O)CC[C@@H]12 [2-Methoxyestradiol] | 0.761
CNCc1ccc(-c2[nH]c3cc(F)cc4c3c2CCNC4=O)cc1 | 0.0885
CC[C@@]1(O)C(=O)OCc2c1cc1n(c2=O)Cc2cc3c(CN(C)C)c(O)ccc3nc2-1 [Topotecan HCl] | 0.978
Nc1cc(C(F)(F)F)c(-c2cc(N3CCOCC3)nc(N3CCOCC3)n2)cn1 | 0.421
CC(C)(C)c1ccc(S(=O)(=O)/C=C/C#N)cc1 | 0.565
C[C@]1(c2nc3c(C(N)=O)cccc3[nH]2)CCCN1 [ABT-888 (Veliparib)] | 0.0163
Cc1ccc(NC(=O)c2ccc(CN3CC[C@H](N(C)C)C3)c(C(F)(F)F)c2)cc1Nc1nccc(-c2cncnc2)n1 [Bafetinib (INNO-406)] | 0.00776
C[C@]12CC[C@@H]3c4ccc(O)cc4CC[C@H]3[C@@H]1CCC2=O [Estrone] | 0.0438
O=C(c1ccc(OCCN2CCCCC2)cc1)c1c(-c2ccc(O)cc2)sc2cc(O)ccc12 [Evista (Raloxifene Hydrochloride)] | 0.0136
CCN(CC)CCNC(=O)c1c(C)[nH]c(/C=C2\C(=O)Nc3ccc(F)cc32)c1C [Sunitinib Malate (Sutent)] | -0.017
CCOc1ccc(Nc2nc(-c3c(C)nc4ccccn34)cs2)cc1 | 0.978
C=CC(=O)N1CCC[C@@H](n2nc(-c3ccc(Oc4ccccc4)cc3)c3c(N)ncnc32)C1 | 0.723

SMILES | growth inhibition by drug plus 177Lu-lilotomab satetraxetan
CS(=O)(=O)c1cccc(CNc2nc(Nc3ccc4c(c3)CCC(=O)N4)ncc2C(F)(F)F)c1 | 0.0857
CC(NC(=O)c1ccccc1/N=C/c1c(O)ccc2ccccc12)c1ccccc1 (stereo unspecified) [Sirtinol] | 0.0904
CN(Cc1cnc2nc(N)nc(N)c2n1)c1ccc(C(=O)N[C@@H](CCC(=O)O)C(=O)O)cc1 [Abitrexate (Methotrexate)] | 0.924
OCCn1cc(-c2cnc3nnn(Cc4ccc5ncccc5c4)c3n2)cn1 | 0.08
COc1cc(Nc2ncc(F)c(Nc3ccc4c(n3)NC(=O)C(C)(C)O4)n2)cc(OC)c1OC [R406(free base)] | 0.0868
COc1cccc2c1C(=O)c1c(O)c3c(c(O)c1C2=O)C[C@@](O)(C(=O)CO)C[C@@H]3O[C@H]1C[C@H](N)[C@H](O)[C@H](C)O1 [Doxorubicin (Adriamycin)] | 0.986
CN(NC(=O)CC(=O)NN(C)C(=S)c1ccccc1)C(=S)c1ccccc1 [Elesclomol] | 0.982
CN(C)CCOc1ccc(/C(=C(/CCCl)c2ccccc2)c2ccccc2)cc1 [Toremifene Citrate (Fareston, Acapodene)] | 0.116
CN1CCN(CCOc2cc(OC3CCOCC3)c3c(Nc4c(Cl)ccc5c4OCO5)ncnc3c2)CC1 [Saracatinib (AZD0530)] | -0.108
CC(C)C[C@H](NC(=O)[C@H](Cc1ccccc1)NC(=O)c1cnccn1)B(O)O [Bortezomib (Velcade)] | 0.987
Cn1cncc1[C@@](N)(c1ccc(Cl)cc1)c1ccc2c(c1)c(-c1cccc(Cl)c1)cc(=O)n2C [Tipifarnib (Zarnestra)] | 0.805
COC(=O)c1ccc2c(C(=Nc3ccc(N(C)C(=O)CN4CCN(C)CC4)cc3)c3ccccc3)c(O)[nH]c2c1 [BIBF1120 (Vargatef)] | -0.0703
CC[C@@H]1/C=C(\C)C[C@H](C)C[C@H](OC)[C@H]2O[C@@](O)(C(=O)C(=O)N3CCCC[C@H]3C(=O)O[C@H](/C(C)=C/[C@@H]3CC[C@H](Cl)[C@H](OC)C3)[C@H](C)[C@@H](O)CC1=O)[C@H](C)C[C@@H]2OC [Pimecrolimus] | 0.321
CN(C)CCOc1ccc(-c2nc(-c3ccncc3)c(-c3ccc4c(c3)CC/C4=N\O)[nH]2)cc1 | 0.0207
COc1ccc(CCN2CCN(CCCc3ccccc3)CC2)cc1OC | 0.0062
CNC(=O)c1cc(Oc2ccc(NC(=O)Nc3cc(C(C)(C)C)nn3-c3ccc4ncccc4c3)c(F)c2)ccn1 [DCC-2036 (Rebastinib)] | 0.127
CCC(C)(C)C(=O)O[C@H]1C[C@@H](C)C=C2C=C[C@H](C)[C@H](CC[C@@H]3C[C@@H](O)CC(=O)O3)[C@H]21 [Simvastatin (Zocor)] | -0.0186
CCc1ccc(CCOc2ccc(CC3SC(=O)NC3=O)cc2)nc1 (stereo unspecified) [Pioglitazone (Actos)] | -0.0405
O=C(O)C(Cc1c[nH]c2ccccc12)N1C(=O)c2ccccc2C1=O (stereo unspecified) | -0.0639
